{"source": "the supplement of paper PMC12632987", "binders": {"B1": {"name": "GBRAPL2_128_7283 (protein)", "chain": "MKLVEIDITVKNEEEYKLAKEVLKEIAEKGSPAVAKLADAALDMLESEKEEGFKDGVTVADILTEEEAEELKKLYEELAKKYGEEKVKKIIELTVDDIPP"}, "B2": {"name": "GBRAPL2_128_7281 (protein)", "chain": "MKLVTIDIDVENEEEYELVKKVLDEIIEKGSPEVADLADAAKDMLEESKKEGFKEKVSVADILSDEEAEELKKLFEELAKKYGEEKVNKHIELEIDDLPP"}, "B3": {"name": "GBRAPL2_151_7301 (protein)", "chain": "SWKEEAIKALEEAAKIAEEAVEKLSEEQELEKTEFELIAGGMDALKALIEETDDEELIKKYVERGAELVKDAAEIAKELGLEELAKKFEKLAKELEKLSK"}, "B4": {"name": "GBRAPL2_128_7296 (protein)", "chain": "MKIVEIDIDVENEEEAELVLEILEEISKKSSPEVKKLMDAAKDMVESLKEDGYDEKATVVDILSEEDAKELEELYKEEAKKYGEEKVKKIIKLEIDEIPP"}, "B5": {"name": "GBRAPL2_128_7299 (protein)", "chain": "MKLVEIDITIENKEEAELVKKILEEIAKKGSEEVKKLADAAKDLAETLAEEGYGEKGTVVDILSDEDAEELKKLYEELAEKYGKEKVEKRIKLEVDDIPP"}, "B6": {"name": "GBRAPL2_128_7291 (protein)", "chain": "MKLVEISVKVENEEEYELAKKVLSDIAEKSSPEVAKLADAARDMLEENKEEGYNVGVTVADILSEEQAEELRKLFEEVAKEYGKEKVEKIIELTVDDLPP"}, "B7": {"name": "GBRAPL2_151_7305 (protein)", "chain": "SEKEKAIELLEEAAKAAEEAIKKLSEEQELAKTEFELIAGGLEALAILVEETDDEEEIKRLIKEAAELTEDAAKLAEELGLEEEAKKLKEISKELKKLAE"}, "B8": {"name": "GBRAPL2_151_7300 (protein)", "chain": "EWKEEAIKALEEAAKIAEEAVEKLDESQELEKTEFELIAGGLDALKALIEETDDEEKIREYVKRGAELVKDAAKIAKELGLEEEAKKFEKLAKKLEELSK"}, "B9": {"name": "GBRAPL2_128_7284 (protein)", "chain": "MKLVEIDITVKNEEEYELVLKVLTEIAERGSPAVAKLADAAKDMVEEEKKEGFKDGVTVADVLSDEDAAELKALYEELAEKYGKEKVNKHIKLTVDDLPP"}, "B10": {"name": "GBRAPL2_128_7285 (protein)", "chain": "MKLVTIDIKVENEEEYELAKKVLDEIAEEGSPAVAKLADAARDMLESEKEEGFKDGVSVADILSDEEAEELKELYEKLAEKYGKEKVNKIIELTVDDLPP"}, "B11": {"name": "GBRAPL2_128_7297 (protein)", "chain": "MKLVEIDIDINNEEEAKLVIEVLEEIAKEGSEEVKKLAEAAKDLAESLAEEGYGEKGTVVDILSEEDAKELKELYEKLSKKYGKEKIEKRIKLEVDDIPP"}, "B12": {"name": "GBRAPL2_128_7293 (protein)", "chain": "MKIVEVDIEIKNEEEAEKVKAAFDEIAERGSPAVAKLADAAKDMAESLLEDGFDEKGTVVDVLSDEDAAELRELYEELAKEYGEEFMNENIKLTIDDIPP"}, "B13": {"name": "GBRAPL2_128_7274 (protein)", "chain": "MKIVEIDIDIKNEEQYELALEVLDRIAANSSPAVADLADAARDLAESAKEEGFDENVSAVDVLSDEDAAELQAIYDEIAAELGEEKVNSVVKLTIDPLEP"}, "B14": {"name": "GBRAPL2_128_7275 (protein)", "chain": "MKIVEIDVDIKNEEQYNLALEILDEIAENSSPAVADLADAAKDLAESSKERGFDENVTAVDVLSEEDAEELRRIYEEIAEKLGREKVESVVRLEISDLEP"}, "B15": {"name": "GBRAPL2_151_7302 (protein)", "chain": "SWKEKIIKALEEAAKIAEEAVEKLSESQELEKTEFELIAGGLDALRALIEETDDEEEIRRLARRAAELTKDGAEIAKKLGLEEEAEKFEKRAKELEELAE"}, "B16": {"name": "GBRAPL2_128_7276 (protein)", "chain": "KKIVSIDVDLKDEESYELALKILEEIAEKSSPKVKELAEAAKDLAEAAKEEGFGETVTAVDILSDEEVEELKKIYAEIKKKYGEEKVNSVVKIEIDELKP"}, "B17": {"name": "GBRAPL2_128_7280 (protein)", "chain": "MKLVEISVTVENEEEYELAKKVLTEIAEKGSPEVAKLADAALDLVESNKEDGFDEAVVAVDILSEEDAEELKELYEELAEKYGKEKVEKVIQVEVDDIPP"}, "B18": {"name": "GBRAPL2_128_7292 (protein)", "chain": "MKLVEIDLDIKNEEEYELAKKVLTELARESSPAVADLANAALDMVEEAKKDGFKDKYVVADVLSPEDAAELEALFNRLAERYGAEKVRKVIQLEVSDIPP"}, "B19": {"name": "GBRAPL2_128_7294 (protein)", "chain": "MKIVEIDLDIKNEEEANLAKEILKEIAAKSSEKVKDLMDAAIDMVESLEEDGYDEKATVVDVLSEEDAEELKKLYEEEAKKYGEEKVNKIIKLEISDIPP"}, "B20": {"name": "GBRAPL2_128_7287 (protein)", "chain": "MKLVTIDITIENEEEYELAEKVLEELARRGSPAVADLADAALDMVRSAKEDGYNENVAVTDILSPEDAAELKALLEELAKEYGEEKVNRIIKLEVDDIPP"}, "B21": {"name": "GBRAPL2_128_7279 (protein)", "chain": "MKIVEIDIDVENEEEYKLAKEVLEKIAEEGSPEVAKLADAALDLVEENEEDGFDEKFTAVDILSEEDAEELKELFEELAEKLGKEKVEKVIKLEIDDIPP"}, "B22": {"name": "GBRAPL2_128_7290 (protein)", "chain": "MKLVTIDVTIKNEEEYNLAVKVLKELAEKGSPKVADLADAARDMVEEAKKEGYNENVSVADILSEEDAEELKKLYEELAKKYGEEKVKSIIKLTIDDIPP"}, "B23": {"name": "GBRAPL2_128_7298 (protein)", "chain": "MKLVEIDIDIENEEEAKLVLEILDEIAKRGSPEVKKLADAAKDLAESLAESGYGEKGTVVDILSEEDAEELKKLYEELAKEYGEEKVKKRIKLEVDDIPP"}, "B24": {"name": "GBRAPL2_128_7289 (protein)", "chain": "MKLVTLDIDIENEEEFKLAKKVLEELAKKGSPAVADLANAALDMVEEAEKDGYNEKVSVADILSEEDAEELKKLLEELAKKYGEEKVKKIIKLEIDELPP"}, "B25": {"name": "GBRAPL2_128_7273 (protein)", "chain": "MYLVEIDIDVKDEESYNLAVEILDEIAKNSSEKVKDLAEAARDMAEIAYENGFDEKVVVVDIVSEEEAEELKKIYEEIKKKKGEEKVNSVVELEIDEVEP"}, "B26": {"name": "GBRAPL2_151_7304 (protein)", "chain": "GWKEEAIKALEKAAKAAEEAAAALPESQELERTELELLAGGFEADAILIEETDDEEEIKRLVKEAAERAEDAAKLAKKLGLEEQAKKLEKIAKELKKLAK"}, "B27": {"name": "GBRAPL2_128_7278 (protein)", "chain": "MKLVEIDIDIKNEEEYELAKKVLKRIAEEGSPEVSKLADAALDLVEENKEEGFKYSRTVVDILSEEDAEELKELFEKLAEEYGKEKVEKVIKLEIDDIPP"}, "B28": {"name": "GBRAPL2_128_7288 (protein)", "chain": "MKLVTLDVDVEDEEEYELALEVLTRLAERGSPAVARLADAARDMVEEAKEEGYDEEVAVTDILSEEDAEELRALYEELAAELGAERVSRVIRLEVDDLPP"}, "B29": {"name": "GBRAPL2_151_7303 (protein)", "chain": "GWKEEAIKALEEAAKAAEEAAKALSPEHELERTELELLAGGFEADAILIEETDDEEEIKRLVKEAAEMAKDAAKLAKKLGLEKEAKKLEKIAEKLKKLAE"}, "B30": {"name": "GBRAPL2_128_7295 (protein)", "chain": "MKIVEIDIDIKNEEEAELVKEIFKEIAEKSSPEIKKLMDAAIDMVESLKEDGYDEKGTVVDILSKEDAEELKKLYEEEAEKYGKEKVEKIIKLEISDIPP"}, "B31": {"name": "GBRAPL2_128_7286 (protein)", "chain": "MKLVEIDIDIKNKEEYELAKAVLDDIAKNSSPKVAKLADAAKDMAEEAAKEGYKEKVTVADILTDEEAEELKKLLEELKEKYGKEKVEKVIKLTVDDLPP"}, "B32": {"name": "GBRAPL2_128_7282 (protein)", "chain": "MKLVTIDVTVENEEEYNLAVEVFDEIIEEGSEKVADLADAAKDMLESSKENGYKENVSVADILSDEDAEELRELFEELAKKYGEEKVKKIIELTIDDLPP"}}}
{"molecular_target": "GABARAPL2, P60520", "sequence (P60520 whole entry, the tested form may be a part)": "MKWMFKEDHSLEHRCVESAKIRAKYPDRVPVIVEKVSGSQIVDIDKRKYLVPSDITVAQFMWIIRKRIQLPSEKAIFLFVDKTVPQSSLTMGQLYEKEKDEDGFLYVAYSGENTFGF", "test": "median log2 fold change of GCK-ALFA target abundance (FLAG IP / Myc IP barcode read proportion) (log2 ratio); each designed protein is fused to an ALFA-tag nanobody in HEK293 cells to bring the named protein to FLAG-tagged glucokinase (GCK); Myc marks an untargeted standard; higher = target protein stabilised (more abundant)", "settings": "target protein: 3xFLAG-MCP-GCK-ALFA reporter; HEK293 landing pad (RPLP)", "how_it_was_run": "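Sequencing of reverse-transcribed, amplified circular RNA barcodes from anti-FLAG and anti-Myc immunoprecipitates provided the readout for an ALFA-nanobody-fused binder library recombined into HEK293 landing-pad cells. Those cells were induced with 2 μg mL^−1 doxycycline, transfected with a plasmid expressing a FLAG-tagged target and a Myc-tagged standard, and lysed after 48 h. Target abundance is the per-binder median log2 ratio of FLAG to Myc barcode read proportions. Only barcodes at a proportion of ≥10^−7 in both replicates and binders with ≥3 barcodes per replicate were kept, with a 10^−6 pseudocount added before the two replicates were pooled.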"}
{"binder": "B1", "median log2 fold change": -0.458}
{"binder": "B2", "median log2 fold change": -0.33}
{"binder": "B3", "median log2 fold change": 0.0733}
{"binder": "B4", "median log2 fold change": -0.305}
{"binder": "B5", "median log2 fold change": -0.468}
{"binder": "B6", "median log2 fold change": 0.0557}
{"binder": "B7", "median log2 fold change": -0.356}
{"binder": "B8", "median log2 fold change": 0.271}
{"binder": "B9", "median log2 fold change": -0.0335}
{"binder": "B10", "median log2 fold change": -0.134}
{"binder": "B11", "median log2 fold change": -0.194}
{"binder": "B12", "median log2 fold change": -0.421}
{"binder": "B13", "median log2 fold change": -0.506}
{"binder": "B14", "median log2 fold change": -0.585}
{"binder": "B15", "median log2 fold change": 0.2}
{"binder": "B16", "median log2 fold change": -0.258}
{"binder": "B17", "median log2 fold change": -0.794}
{"binder": "B18", "median log2 fold change": -0.166}
{"binder": "B19", "median log2 fold change": 0.042}
{"binder": "B20", "median log2 fold change": -0.633}
{"binder": "B21", "median log2 fold change": -0.539}
{"binder": "B22", "median log2 fold change": -0.128}
{"binder": "B23", "median log2 fold change": -0.397}
{"binder": "B24", "median log2 fold change": -0.0985}
{"binder": "B25", "median log2 fold change": -0.586}
{"binder": "B26", "median log2 fold change": 0.0343}
{"binder": "B27", "median log2 fold change": 0.112}
{"binder": "B28", "median log2 fold change": -0.203}
{"binder": "B29", "median log2 fold change": 0.179}
{"binder": "B30", "median log2 fold change": -0.663}
{"binder": "B31", "median log2 fold change": -0.551}
{"binder": "B32", "median log2 fold change": -0.381}
